Test results published in the supplement of paper PMC3334620.
In all, about 33,000 sequences were measured (“E-score (-0.5 to 0.5)”: median about -0.056, highest 2% from about 0.38 on). This excerpt belongs to a sample that is enriched for the highest values.

molecular target: Stb4 (UniProt P50104); assay: PBM E-score (8-mer binding enrichment) (E-score (-0.5 to 0.5)); higher = stronger / more preferred TF binding; settings: protein concentration: 200 nM; construct: GST-DNA-binding domain
Experimental: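 Universal 'all 10-mer' protein binding microarrays (Agilent AMADID 015681) probed with GST-tagged S. cerevisiae TFs (full-length or DBD) made by in vitro transcription/translation (PURExpress), about 100-200 nM. Bound TF was detected with fluorescent anti-GST. Each ungapped 8-mer (which stands for itself and its reverse complement) is scored by the PBM enrichment score (E-score), a modified Wilcoxon-Mann-Whitney statistic from -0.5 to +0.5, computed with the Universal PBM Analysis Suite. Scale: above 0.35 generally sequence-specific binding.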

Sequence of UniProt P50104 (P50104 whole entry, the tested form may be a part): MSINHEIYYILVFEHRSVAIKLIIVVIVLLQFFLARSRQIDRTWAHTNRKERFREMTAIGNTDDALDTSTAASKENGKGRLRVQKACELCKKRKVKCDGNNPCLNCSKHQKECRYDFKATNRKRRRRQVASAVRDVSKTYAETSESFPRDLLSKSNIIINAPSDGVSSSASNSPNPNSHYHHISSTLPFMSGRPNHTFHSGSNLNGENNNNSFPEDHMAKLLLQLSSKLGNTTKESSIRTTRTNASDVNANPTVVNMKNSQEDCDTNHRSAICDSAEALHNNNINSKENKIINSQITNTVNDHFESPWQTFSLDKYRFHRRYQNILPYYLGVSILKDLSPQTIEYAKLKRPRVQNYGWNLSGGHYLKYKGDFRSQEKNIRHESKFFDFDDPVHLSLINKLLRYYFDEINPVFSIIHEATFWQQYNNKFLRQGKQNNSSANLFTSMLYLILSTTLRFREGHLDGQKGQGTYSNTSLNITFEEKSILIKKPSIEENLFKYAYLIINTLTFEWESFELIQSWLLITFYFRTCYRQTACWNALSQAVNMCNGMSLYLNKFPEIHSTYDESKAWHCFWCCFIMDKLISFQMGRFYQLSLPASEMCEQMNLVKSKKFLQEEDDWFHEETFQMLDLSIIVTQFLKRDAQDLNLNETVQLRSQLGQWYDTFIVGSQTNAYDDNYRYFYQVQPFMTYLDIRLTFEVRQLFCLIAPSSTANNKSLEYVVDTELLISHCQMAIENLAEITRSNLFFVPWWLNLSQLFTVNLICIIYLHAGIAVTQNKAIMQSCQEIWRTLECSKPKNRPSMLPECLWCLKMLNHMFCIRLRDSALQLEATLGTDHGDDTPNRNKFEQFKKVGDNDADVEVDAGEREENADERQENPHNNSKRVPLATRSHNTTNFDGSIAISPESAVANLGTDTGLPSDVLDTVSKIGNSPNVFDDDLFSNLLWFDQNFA

Row | Sequence | PBM E-score
1 | CCGAACGC | 0.415
2 | CACTAAAC | -0.0976
3 | CGTCCGGA | 0.3
4 | ACGAAAAA | -0.189
5 | AATGTTTG | -0.0254
6 | AGATCCGC | 0.291
7 | CACCCTAA | -0.201
8 | ACAGTCAG | -0.0929
9 | ACGAGCCC | -0.198
10 | CTCGGGGA | 0.349
11 | CACCCTCG | 0.0812
12 | ACCCGAGG | 0.427
13 | CATCTCGC | -0.0526
14 | TACTCGGA | 0.409
15 | AGCTCGCC | -0.0787
16 | CCGAGCGA | 0.403
17 | AGGAACAG | -0.243
18 | GCTATAGC | -0.096
19 | ATACCCGA | 0.476
20 | CCTTCTTA | -0.143
21 | ACCGAGGA | 0.323
22 | AATCTCGG | 0.434
23 | AACTCGGA | 0.426
24 | CACGGAGC | 0.174
25 | ACGGAACC | 0.328
26 | CAGCCGGG | 0.237

Row | Sequence | PBM E-score
27 | CCGAAAGA | 0.388
28 | CTGGCTGC | -0.108
29 | AAGAGTGG | -0.179
30 | AAGTTCCT | -0.00611
31 | GTCAGGCA | -0.118
32 | AGCAGCTG | -0.307
33 | AGAGCCTG | -0.237
34 | TTGATCAA | -0.205
35 | AAATTCGG | 0.389
36 | CGAGTTGC | 0.0987
37 | TCGGCCGA | 0.419
38 | GAGCCTGC | -0.0113
39 | CCCTCGCC | -0.217
40 | CCCTTCGA | -0.0805
41 | AGGCTCGC | -0.00633
42 | GTCGAAAA | -0.122
43 | AGAAAGGG | -0.138
44 | ACCGACCA | 0.141
45 | CGGACCGA | 0.419
46 | GCCCGGAC | 0.229
47 | GTACTGAC | -0.0527
48 | AGCTCGTA | -0.189
49 | CCGAGGGC | 0.431
50 | TCACGAAA | -0.0978
51 | GTCTAAAA | -0.0585
52 | CGGATGTC | 0.426

Row | Sequence | PBM E-score
53 | GGAGCCGA | 0.379
54 | AGTCCCCA | -0.364
55 | GGAGTGTA | 0.0839
56 | CATATCCA | -0.178
57 | CTGCCATC | -0.0272
58 | CATCCCGA | 0.401
59 | CACACTAA | -0.194
60 | TCCGGAGA | 0.335
61 | ACCCCGAT | 0.266
62 | CCACGGGA | 0.223
63 | CATTTAGG | -0.174
64 | AATGATTG | -0.164
65 | AAACCGAA | 0.259
66 | CTGAGGTC | -0.243
67 | ATCCCTTC | -0.183
68 | GGACGGCC | -0.028
69 | GTCCGAGA | 0.378
70 | CACCGGAG | 0.125
71 | CTACGAAG | -0.247
72 | AGCGGAAT | 0.141
73 | AGGATATC | 0.0132
74 | AGCATCAA | -0.15
75 | AGAGGATG | -0.0042
76 | TGCCAAAA | -0.0796
77 | GTCTGCTA | -0.0233
78 | AAAACCCA | -0.0723

Row | Sequence | PBM E-score
79 | CACGCTTC | 0.0187
80 | CAATTTCG | 0.0914
81 | CCGAAACC | 0.395
82 | ACGACGCG | -0.0636
83 | CTTCCCGA | 0.438
84 | CGACCCGA | 0.4
85 | CGGAAGCA | 0.435
86 | CGTTGATA | 0.0343
87 | ACCGGTTC | 0.216
88 | GAGCCCAA | -0.16
89 | AAGAATAT | 0.0558
90 | ATATCCGG | 0.424
91 | ATCGGATA | 0.467
92 | ATGGCGTC | -0.158
93 | CCGGATAC | 0.409
94 | AGGATGGA | 0.0445
95 | AAGCCTAC | -0.253
96 | AGCTTCCC | -0.00142
97 | AGCCGGAC | 0.239
98 | AGTTCATC | -0.107
99 | ACGAACGG | 0.0948
100 | CGGATCGC | 0.361
101 | GTCCGAAA | 0.337
102 | GGTGCCCA | -0.147
103 | CCAGGTCG | -0.247
104 | GCTGGGAC | -0.117

Row | Sequence | PBM E-score
105 | GCGCAAAC | -0.0362
106 | CTAAATCC | 0.205
107 | CCGAGTCA | 0.381
108 | CGGAAACG | 0.384
109 | GCCTCTCA | 0.0652
110 | GCGGAAGC | 0.336
111 | GCGACCCA | -0.00585
112 | CTCGGATA | 0.49
113 | CTCGAGAG | -0.201
114 | ATGATCCA | -0.032
115 | GTCGGACA | 0.22
116 | CGGGAACA | 0.374
117 | CCTATCCG | 0.391
118 | TGCGGAAA | 0.299
119 | ACCGAGCT | 0.365
120 | AGGAACTA | 0.0365
121 | CATCCGCG | 0.285
122 | CCTTGTGA | -0.0811
123 | AGTCGGGA | 0.362
124 | CCATCCGA | 0.453
125 | ATTCGGTA | 0.36
126 | ACATCCGG | 0.447
127 | AGCCGGAA | 0.395
128 | AGGGCCAT | -0.253
129 | GGCCCGGA | 0.402
130 | ACGGATAT | 0.407

Row | Sequence | PBM E-score
131 | ATACCCCG | 0.205
132 | AGTCTCGG | 0.39
133 | CTATCTAC | -0.0208
134 | CATCGGCA | 0.376
135 | GCTTCCTA | -0.0701
136 | CACCTCGA | -0.0678
137 | CGCGAAAG | -0.185
138 | ATGGTTTA | 0.193
139 | CCCCGGGA | 0.307
140 | CTCCGTGC | 0.217
141 | TAATCCTA | -0.00858
142 | CCGGAAGC | 0.395
143 | GAGCACTC | 0.09
144 | ACCGAGAG | 0.342
145 | ATCGGAGA | 0.272
146 | CGCTCGCC | -0.0544
147 | GGTTCGAA | -0.0143
148 | GATCGTAA | -0.0241
149 | ATGTCGTA | -0.29
150 | GCGGGAAA | 0.306
151 | AAAAGGGC | -0.141
152 | GTCCGGAC | 0.283
153 | ACTCTCCT | -0.272
154 | ACGAGGGA | -0.0722
155 | CCCGGACC | 0.26
156 | CGACCAAG | -0.184

Row | Sequence | PBM E-score
157 | ACCGAGAC | 0.357
158 | TATTCGCA | -0.147
159 | AATTAAAT | -0.0575
160 | AGCCGAGA | 0.436
161 | CCCACTCG | 0.0329
162 | CGAGCTAC | 0.0965
163 | AGGTTCAT | -0.128
164 | CACGAACC | -0.198
165 | ATAACCGG | 0.281
166 | CGGTAGAG | 0.112
167 | CGGAAACA | 0.427
168 | AATCATAA | -0.089
169 | TCAGCCCA | -0.11
170 | CGCCACAA | -0.0226
171 | ACCATAGC | -0.123
172 | CTATCGAG | -0.194
173 | ATCGGCGA | 0.226
174 | ACATATCT | -0.0348
175 | AACTCGGG | 0.383
176 | AGCGGAAG | 0.335
